Laboratory results reported in PubChem BioAssay (Tox21).
Values joined by “and” are separate entries in the source; they are usually repeats but may differ in a detail not shown here. Equal values may be shown once. Results filed as inconclusive are left out. A call without a number means that no potency is given here. Active and inactive are the calls of the source. Calls come from the whole dose curve; as a rule, active = well fitted activation curve with a large enough effect in the repeat runs; inconclusive = weak or mixed curves; inactive = flat fitted curve, though single readings scatter.

Experiment: A CellTox Green Cytotoxicity Assay to monitor cytotoxicity in HepG2 cells - 40 hour (AID 1224879); note: nearly all actives have a fitted effect of over 40% in size
Conditions: CellTox Green fluorescence; series mostly up to 76.8 µM
Description: National Center for Advancing Translational Sciences [NCATS]
NIH Chemical Genomics Center [NCGC]
U.S. Environmental Protection Agency [EPA]
National Institutes of Environmental Health Sciences [NIEHS]
National Toxicology Program [NTP]
Cell-based models are critical for drug discovery. Determining the natural cytotoxic effects resulting from test compounds is an essential research activity. A CellTox Green Cytotoxicity Assay to monitor cytotoxicity in real time of continues cell culture during 40 hours of the compound treatment was used to screen Tox21 10K library compounds in HepG2 cells. CellTox Green Cytotoxicity Assay is a nonlytic, homogeneous, biofluorescent method to measure cytotoxicity in cell culture after experimental manipulation. The assay system uses a proprietary asymmetric cyanine dye that is excluded from viable cells but preferentially stains the dead cell's DNA. […] Viable cells produce no appreciable increases in fluorescence. Therefore, the fluorescence signal produced by the binding interaction with dead cell DNA is proportional to cytotoxicity.
The mixture of HepG2 cell suspension and reagents were dispensed at 600cells/6 ul/well in 1536-well tissue culture treated black solid bottom plates using a Multidrop dispenser. After the assay plates were incubated at a 37 C/5% CO2 incubator for 5 hours, 23 nL of compounds dissolved in DMSO, positive and negative controls was transferred to the assay plate by a pintool work station. The plates were incubated at 37 C for 40 hours. The fluorescence intensity were measured at 0h, 8h, 16h, 24h, 32h and 40h time points using ViewLux plate reader during compound treatment.
Potency is the fitted concentration of half-maximal effect.

SMILES	Potency
O=C1C(Cl)=C(Cl)C(=O)C(Cl)=C1Cl	21.8 µM (active) and 17.4 µM (active)
Oc1cc(Cl)cc(Cl)c1	inactive
O=[N+]([O-])c1ccccc1-c1ccccc1	inactive
O=C1C2(Cl)C3(Cl)C4(Cl)C(Cl)(Cl)C5(Cl)C3(Cl)C1(Cl)C5(Cl)C24Cl (stereo not given)	21.5 µM (active) and 37.3 µM (active)
CCC1(CC)C(=O)N=C(O)NC1=O	inactive
CO/N=C(\C(=O)OC)c1ccccc1CO/N=C(\C)c1cccc(C(F)(F)F)c1	inactive
CCN(CC)CCN1C(=O)CN=C(c2ccccc2F)c2cc(Cl)ccc21	inactive
CC(C)N(C(=O)CCl)c1ccccc1	43.6 µM (active)
O=C(N[C@@H]1N=C(c2ccccc2F)c2cccc3c2N(CC3)C1=O)c1cc2ccccc2[nH]1	9.52 µM (active)
[Cl-].[Cl-].[Sn+2]	inactive
CSC1=N[C@@](C)(c2ccccc2)C(=O)N1Nc1ccccc1	inactive
C1=CCC=C1	inactive
O=C(O)CCCCCCNC1c2ccccc2CCc2ccccc21	inactive
Cc1nn(-c2cc(NS(C)(=O)=O)c(Cl)cc2Cl)c(=O)n1C(F)F	inactive
CNC(=O)/C=C(\C)OP(=O)(OC)OC	inactive
Cc1ccccc1OP(=O)(Oc1ccccc1C)Oc1ccccc1C	inactive
CN1[C@@H]2CC[C@H]1CC(O)C2 (stereo not given in full)	inactive
CCNc1nc(NC(C)C(C)C)nc(SC)n1 (stereo not given)	inactive
O=S1OCC2C(CO1)C1(Cl)C(Cl)=C(Cl)C2(Cl)C1(Cl)Cl (stereo not given)	54.9 µM (active)
ClC1=C(Cl)[C@]2(Cl)[C@@H]3[C@H]4C[C@H]([C@@H]5O[C@H]45)[C@@H]3[C@@]1(Cl)C2(Cl)Cl	inactive

SMILES	Potency
CC[C@]1(O)CC[C@H]2[C@@H]3CCC4=CCCC[C@@H]4[C@H]3CC[C@@]21C	23.9 µM (active)
C[C@H]1[C@H](c2ccc(Cl)cc2)SC(=O)N1C(=O)NC1CCCCC1	inactive
COP(=S)(OC)Oc1ccc([N+](=O)[O-])c(C)c1	inactive
COc1ccc2c3c1O[C@H]1[C@H](O)CC[C@H]4[C@@H](C2)N(C)CC[C@@]341	inactive
Oc1cccc(Cl)c1Cl	inactive
CC(=O)[O-].CC(=O)[O-].O.O.[Zn+2]	inactive
CCn1cc[n+](C)c1 (tested in a mixture with another compound)	inactive
Brc1ccc(Oc2ccc(Br)cc2Br)c(Br)c1	inactive
O=C1C[C@@H]2OCC=C3CN4CC[C@]56c7ccccc7N1[C@H]5[C@H]2[C@H]3C[C@H]46	inactive
CCOP(=O)(Sc1ccccc1)Sc1ccccc1	inactive
[F][Sn]([c]1ccccc1)([c]1ccccc1)[c]1ccccc1	0.692 µM (active)
CC[C@H](C)[C@H]1O[C@]2(C=C[C@@H]1C)C[C@@H]1C[C@@H](C/C=C(\C)[C@@H](O[C@H]3C[C@H](OC)[C@@H](O[C@H]4C[C@H](OC)[C@@H](NC)[C@H](C)O4)[C@H](C)O3)[C@@H](C)/C=C/C=C3\CO[C@@H]4[C@H](O)C(C)=C[C@@H](C(=O)O1)[C@]34O)O2	9.77 µM (active)
CC(=O)[O-].CC(=O)[O-].CC(=O)[O-].[Cr+3]	inactive
O=P(Cl)(Cl)Cl	inactive
N#Cc1sc2c(=O)c3ccccc3c(=O)c=2sc1C#N	13.8 µM (active)
CN	inactive
CC(Cc1ccc2c(c1)OCO2)NO (stereo not given)	inactive
CC1=C2C[C@H]3[C@@H](CC=C4C[C@@H](O)CC[C@@]43C)[C@@H]2CC[C@]12O[C@@H]1C[C@H](C)CN[C@H]1[C@H]2C	26.8 µM (active)
c1ccc2c(c1)cc1ccc3cccc4ccc2c1c34	7.05 µM (active)
CCC(OC(C)=O)C(CC(C)NC)(c1ccccc1)c1ccccc1 (stereo not given)	55.4 µM (active)
